# Assay outcomes (PubChem BioAssay)
# ALDH1A1 block – blocks purified human ALDH1A1 activity; P00352; Purified ALDH1A1, NADH fluorescence, propionaldehyde substrate; Potency, µM (top dose mostly 75.3 µM), for the others: at the top dose activity, negative = inhibition, hits mostly inhibitors; 7.3% of 220,000 active;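 also: potency is read from the fitted curve at half-maximal effect; plate controls were no enzyme wells and a reference inhibitor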
# IMPase cell inh – membrane-permeable compound that blocks inositol monophosphatase; inhibition (IP1 accumulation), % at 46.1 µM; P97697; 120,000 tested, under 10 active; CHO-M1 cells, IP1 accumulation, HTRF TR-FRET ratio; active = well fitted curve in the direction sought with a large enough effect in the signal ratio, not every such curve was filed as active; inconclusive = small, poorly fitted or top-dose-only effect, or a change in a side signal; inactive = no such curve, though single readings can be large or run the other way; the % refers to the signal ratio;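 also: cells stimulated with carbachol in lithium chloride buffer; plate controls were DMSO basal wells for no effect and reference inhibitor wells for full effect; higher means more IMPase inhibition seen as more IP1 and lower FRET ratio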
# Target sequence (P97697 whole entry, looked up): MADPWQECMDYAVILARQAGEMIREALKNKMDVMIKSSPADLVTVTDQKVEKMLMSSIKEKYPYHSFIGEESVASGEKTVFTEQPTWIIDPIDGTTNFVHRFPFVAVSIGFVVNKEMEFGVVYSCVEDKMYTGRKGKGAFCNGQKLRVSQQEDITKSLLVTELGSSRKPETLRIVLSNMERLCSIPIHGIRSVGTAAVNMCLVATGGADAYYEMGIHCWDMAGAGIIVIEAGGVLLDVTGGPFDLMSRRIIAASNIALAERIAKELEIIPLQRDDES
#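 Measured: the HTRF emission ratio (665/620 nm) plus the 620 nm donor channel, each fitted to the Hill equation to give AC50. Cells were CHO-M1 given compounds up to 46 uM and a 30 min carbachol stimulation at 37C.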
# PNC inhibitor – perinucleolar compartment assembly inhibition; AID 2417; PC3M PTB-GFP, PNC prevalence imaging, 16 h; hits give low values; activity change (PNC), negative = inhibition, % at 10 µM; 3.1% of 140,000 active;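 active = readout at or below -70, meaning at least 70% loss of cells showing the perinucleolar compartment, a nuclear body marking cancer cells; inconclusive = readout between -30 and a set limit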;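 also: plate controls were DMSO wells for no effect and camptothecin positive control wells for full effect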
#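 Read-out is percentage of cells bearing a perinucleolar compartment, from automated 20x imaging of fixed, Hoechst-stained PC3M PTB-GFP cells. Cells were seeded 4 h, then exposed 16 h to compound (23 nl of library stock) in duplicate plates.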
# IMPase Li inh – IMPase inhibition in cells with lithium potentiation | CHO-M1 cells, IP1 TR-FRET (IP-One), carbachol + lithium | Potency, µM (highest dose often 59.4 µM), inactives show at the top dose activity, negative = IMPase inhibition, hits mostly inhibitors | 0.35% of 210,000 active; active = well fitted inhibition curve with a large enough effect; inconclusive = small, poorly fitted or top-dose-only effect; inactive = no such curve, though single readings can be large or run the other way;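 also: IP1 builds up when IMPase is blocked and the TR-FRET signal falls; potency is read from the fitted curve at half-maximal effect; plate controls were basal vehicle for no effect and high inhibitor control for full effect; nearly all actives have a fitted effect of over 50% in size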
#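 CHO cells stably expressing M1 receptor (2000/well, cultured 16–30 h) treated 30 min at 37C with compound plus low lithium. Cytosolic IP1 by TR-FRET (665/620 ratio and 620 channel) after 10 min lysis; AC50 by Hill fit.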
# HPGD block – inhibitors of human 15-hydroxyprostaglandin dehydrogenase (HPGD); P15428; purified HPGD, NADH fluorescence kinetic, PGE2 substrate; Potency, µM, inactives show at the highest dose activity change, negative = inhibition, most hits filed as inhibitors; 4.3% of 150,000 active; also: potency is read from the fitted curve at half-maximal effect
# Target sequence (P15428 whole entry, looked up): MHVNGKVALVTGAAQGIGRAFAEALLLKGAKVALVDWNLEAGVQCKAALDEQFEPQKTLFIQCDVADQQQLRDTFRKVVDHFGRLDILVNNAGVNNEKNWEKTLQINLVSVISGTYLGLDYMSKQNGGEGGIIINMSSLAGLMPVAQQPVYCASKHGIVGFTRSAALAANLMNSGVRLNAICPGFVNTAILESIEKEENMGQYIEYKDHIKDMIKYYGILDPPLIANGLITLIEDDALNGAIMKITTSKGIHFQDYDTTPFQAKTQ
#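 NADH formation kinetics: reaction with 30 uM PGE2 and 1 mM NAD+ (final), 20 nM enzyme, Tris-HCl pH 8 with Tween 20, after 15 min compound preincubation at room temperature. Fluorescence change, last versus first of five reads.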
# * marks the source's active call; other numbers are inactive results; ? = inconclusive; · = not tested or not shown; [ ] = another dose, or the depositor's remark. In the library only some 11% were active in any assay of this set; here they are far more common. Unless noted, calls follow the shape of the dose curve; as a rule, active = well fitted inhibition curve with a large enough effect (not every such curve was filed as active); inconclusive = small, poorly fitted or top-dose-only effect, or another doubt; inactive = no such curve, though single readings can be large or run the other way. Unless noted, % is scaled to controls: 0 for no effect and ±100 for the full control effect.
SMILES,ALDH1A1 block,IMPase cell inh,PNC inhibitor,IMPase Li inh,HPGD block
CC1CCN(S(=O)(=O)c2ccc(Cl)cc2Br)CC1,7.1%,1.1,?,27.7%[38.3 µM],?
COc1ccc2[nH]c(=O)c(C(c3nnnn3CC3CCCO3)N3CCCCC3)cc2c1 (configuration not stated),?,·,·,1.1%,·
CC(C)(C)NC(=O)C(c1ccsc1)N(CCc1ccccc1)C(=O)Cn1nnc2ccccc21 (configuration not stated),?,-0.8,-88.6*,-2.2%[38.3 µM],-3.7%
COc1cc(/C=C(\NC(C)=O)C(=O)Nc2ccccc2C)ccc1OC(C)=O,28.2µM*,·,22.4,-0.2%,0.2%
COc1ccc(Oc2c(C(F)(F)F)oc3c(CN4CCCC(C)C4)c(O)ccc3c2=O)cc1 (configuration not stated),·,-2.8,·,·,·
Cc1cc(C)n(C(=O)CCCC(=O)n2nc(C)cc2C)n1,0.0%,-3.9,?,-7.2%[38.3 µM],-7.8%
O=C(NCCC1=CCCCC1)c1ccc2c(c1)N(Cc1ccccc1)C(=O)CS2,?,12.2,-83.9*,44.5%[38.3 µM],-14.9%
O=C(O)[C@H]1CN[C@H](C(=O)O)C1,-6.1%,6.3,·,13.3%,-5.2%
CCCOc1ccc(N2C(=O)CC(SCc3nc4ccccc4[nH]3)C2=O)cc1 (configuration not stated),15.8µM*,·,·,1.3%,·
Cc1ccc(Cn2nc(C)c(/C=N/NC(=O)c3cccnc3)c2C)cc1,-1.7%,·,·,1.6%,·
Cc1ccc(CN2CCN(Cc3c[nH]c4ccccc34)CC2CCO)o1 (configuration not stated),-1.5%,·,·,7.1%,·
COc1ccc(S(=O)(=O)Nc2cc(C)c(O)c(S(=O)(=O)c3ccccc3)c2)cc1,?,-4.6,-102.2*,4.5%[38.3 µM],-2.3%
CC1(C)OC(C(O)(c2cc(F)c(F)c(F)c2)c2cc(F)c(F)c(F)c2)C(C(O)(c2cc(F)c(F)c(F)c2)c2cc(F)c(F)c(F)c2)O1 (configuration not stated),9.1%[13.5 µM],·,·,·,·
CCOC(=O)c1ccc(N2Cc3cc(C)c(C)cc3C2)cc1O,5.9%,-0.4,18.5,35.2%[38.3 µM],-14.0%
O=C(N/N=C/c1coc2ccccc2c1=O)c1cc(O)cc(O)c1,?,·,·,-0.3%,·
C=C1C(=O)C=C2CN(C(=O)c3ccccc3)[C@@](Cc3ccc(OC)cc3)(C(=O)OC)[C@@H]12,?,·,·,20.9%,7.08µM*
O=C(c1ccccc1)N1CCN(c2ccc([N+](=O)[O-])c(NCC3CCCO3)c2)CC1 (configuration not stated),12.6µM*,·,·,-2.9%,·
Cc1oc2c(C)c(O)ccc2c(=O)c1-c1nncn1-c1ccccc1,?,·,·,-8.4%,·
O=S(=O)(Cc1c(F)cccc1Cl)c1ncn[nH]1,11.3%,·,·,5.8%,·
O=C(CCSc1ccc(Cl)cc1)NC1CCCCC1,10.6%,5.8,-109.4*,-19.7%[38.3 µM],4.47µM*
O=C(CSc1ncnc2ccccc12)c1ccco1,11.2µM*,·,·,-7.2%,·
CCCCn1nnc(NC(=S)NC(=O)c2ccc(-c3cccc(Cl)c3Cl)o2)n1,3.55µM*,-6.0,-11.0,·,·
CC1(C(=O)O)C=CCN1C(=O)c1ccccc1 (configuration not stated),8.1%,·,?,-4.4%,-3.6%
Cc1cccc(-c2nnc(SCC(=O)N3c4ccccc4CCc4ccccc43)n2C)c1,11.2µM*,·,-4.1,5.3%,-2.5%
COc1ccc(C(=O)NC(=S)NCc2ccc(-c3nc4ccccc4o3)cc2)cc1OC,5.01µM*,6.8,-25.0,-51.6%[38.3 µM],-20.8%
SMILES,ALDH1A1 block,IMPase cell inh,PNC inhibitor,IMPase Li inh,HPGD block
CC(C)(C)c1nc2scc(-c3cccs3)c2c(=O)o1,?,-8.8,39.2,28.0%[38.3 µM],?
c1nc2nc3c(c(N4CCOCC4)n2n1)CCCC3,2.5%,-3.3,-106.9*,-12.6%[38.3 µM],-12.3%
Cc1ccc(S(=O)(=O)N[C@H]2COC(=O)[C@@H](Cc3ccccc3)NC(=O)[C@@H](C)COC(=O)C/C=C\[C@@H]2C)cc1,0.9%[13.5 µM],·,·,·,·
O=C(c1ccco1)N1CCN(c2nc(C(F)(F)F)nc3c2nnn3Cc2ccccc2)CC1,14.1µM*,18.4,236.9,11.6%,?
O=[N+]([O-])c1cccc2c[nH]nc12,-15.3%,5.0,·,10.0%,31.6µM*
O=C(CCNC(=O)OCc1ccccc1)NC1CCCCCC1,4.0%,5.6,7.2,1.8%,-4.5%
O=C1C2C(C(=O)N1c1ccccc1)N1CCCN1C2c1ccccc1 (configuration not stated),0.8%,·,·,-1.0%,·
Cc1cccc2cc(-c3nc4c(C)cccn4c3NCc3ccco3)c(=O)[nH]c12,20µM*,2.5,15.1,16.1%[38.3 µM],2.3%
Brc1ccc(OCCCN2CCOCC2)cc1,-11.0%,-6.0,1.5,10.9%[38.3 µM],6.3%
CSc1nnc2c3ccccc3n(CCc3ccccc3)c2n1,8.91µM*,-10.5,-118.5*,-0.2%[38.3 µM],-28.2%
O=C(NCC(c1ccco1)N1CCN(c2ccccc2)CC1)c1ccc2c(c1)OCO2 (configuration not stated),-8.0%,·,·,-1.3%,·
CCC(=O)NCCNc1ccc([N+](=O)[O-])cn1,0.7%,·,-80.7*,-5.5%,-16.9%
COc1ccc2c(c1)c1nnc(SCC(=O)N3C(C)CCCC3C)nc1n2C (configuration not stated),?,4.2,55.2,5.7%[38.3 µM],11.2µM*
Cc1ccc(S(=O)(=O)N2CCC(=O)N(C(COCc3ccc(Cl)cc3)C(C)C)CC2)cc1 (configuration not stated),?,·,-118.9*,16.6%,-3.4%
COC(=O)[C@H](COC(C)(C)C)NC(=O)O[C@@H]1C(=O)c2cc(OC)ccc2O[C@H]1c1ccc(OC)c(Br)c1,?,·,·,7.3%,-24.3%
COc1cc(/C=C2/C(=O)c3cccc([N+](=O)[O-])c3C2=O)c(Br)cc1O,8.91µM*,·,0.8,24.4%,1.41µM*
O=C(O)c1ccc(-n2nnnc2SCc2ccccc2)cc1,1.6%,-8.4,?,20.8%[38.3 µM],20µM*
CC/C=C/C#N,9.6%,·,·,-13.0%,-8.4%
COc1ccc(S(=O)(=O)NCC2CCC(C(=O)NCc3ccco3)CC2)cc1 (configuration not stated),12.6%,11.0,?,·,·
Cc1sc2nc3c(C(=O)N4CCN(c5ccccn5)CC4)cccn3c(=O)c2c1C,-3.0%,3.2,?,-9.1%[38.3 µM],?
COc1cc2c(cc1NC(=O)CSc1nnc(COc3ccc(Cl)cc3)n1C)oc1ccccc12,9.6%,9.0,-8.8,7.2%[38.3 µM],-12.9%
COc1cc(C(C(=O)NC2CCCC2)N(C(=O)Cc2cccs2)C2CC2)cc(OC)c1OC (configuration not stated),2.7%,·,·,4.9%,·
COc1ccc(Cl)cc1NC(=O)CN1C(=O)CCS(=O)(=O)c2ccccc21,4.5%,-9.1,-100.0*,3.7%,-14.1%
Cc1cc(C)n2c(SCC(=O)Nc3ncc(C(F)(F)F)cc3Cl)nnc2n1,12.6µM*,-2.8,11.4,13.2%[38.3 µM],-9.7%
CN(C)Cc1ccccc1-c1nc(N(C)C)c2ccccc2n1,28.1%,·,·,0.0%,·
SMILES,ALDH1A1 block,IMPase cell inh,PNC inhibitor,IMPase Li inh,HPGD block
O=C1CC(c2ccccc2F)c2cc3c(cc2N1)CCC3 (configuration not stated),0.0%,4.9,-9.0,6.5%[38.3 µM],-7.5%
CC(NC(=O)CCc1nnc(CCCc2ccccc2)o1)c1ccccc1 (configuration not stated),-3.7%,·,·,10.2%,·
NC(N)=NC(N)=Nc1ccccc1 (tested in a mixture with another compound),-10.2%[13.5 µM],·,·,0.2%,-6.3%
CCC(=O)[C@]12O[C@@]3(C4C(=O)OCCC41)N(Cc1ccccc1)C(C)=C(C(=O)OC)C(c1ccccc1)N3C2=O (some centres not stated),-5.4%[13.5 µM],·,·,·,·
Cc1ccc(OCCCN2C(=O)C(=O)c3cc(C)ccc32)cc1,0.1µM*,·,·,11.6%,·
N#C/C(=C\c1ccc(-c2cccc(C(F)(F)F)c2)o1)C(=O)Nn1cnnc1,2.5%,·,-29.3,2.2%,1.41µM*
Cc1ccccc1-c1nc(-n2ccnc2)c2ccccc2n1,-2.6%,·,·,-10.1%,-10.0%
